# Assay outcomes: PubChem BioAssay, National Center for Advancing Translational Sciences (NCATS)
# The list is not random: actives were taken first. Their share in the collection is about 2.1%.
# D2 antagonist = antagonists of human D2 dopamine receptor | P14416 | HEK293 TREx D2 cells, calcium flux, dopamine EC80 | inhibition, % at 10 µM | 340,000 compounds, 2% hits | AID 485344; in the data active = inhibition above about 30%; inactive = below that, where a call was filed; note: 0% is about no effect
# Target sequence (P14416 whole entry, looked up): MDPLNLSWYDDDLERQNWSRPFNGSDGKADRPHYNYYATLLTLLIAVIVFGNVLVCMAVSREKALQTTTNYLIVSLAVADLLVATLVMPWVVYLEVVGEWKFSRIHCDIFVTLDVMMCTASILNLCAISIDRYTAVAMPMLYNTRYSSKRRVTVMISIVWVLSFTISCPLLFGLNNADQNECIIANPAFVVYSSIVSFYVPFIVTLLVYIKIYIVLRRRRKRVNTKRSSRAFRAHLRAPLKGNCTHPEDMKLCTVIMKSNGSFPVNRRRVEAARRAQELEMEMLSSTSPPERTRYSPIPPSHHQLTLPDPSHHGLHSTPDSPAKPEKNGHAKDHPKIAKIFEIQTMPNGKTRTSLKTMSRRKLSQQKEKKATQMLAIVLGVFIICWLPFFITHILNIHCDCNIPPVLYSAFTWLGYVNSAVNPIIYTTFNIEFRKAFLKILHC
#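 HEK293 T-REx D2 cells, tet-induced, calcium dye no-wash. Cpd pintool add, 180 s kinetic, then EC80 DA, 180 s kinetic. Ca flux read.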
# D2 PAM-1 = positive allosteric modulators of human D2 dopamine receptor; 340,000 compounds, 0.34% hits; P14416; potentiation, % at 10 µM; AID 485347; HEK293 T-REx D2, calcium flux, EC20 dopamine potentiation;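 active = potentiation over 3 SD above the plate norm, cut at about 30% in these data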; note: 0% is about no effect
#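 Potentiation of an EC20 dopamine calcium response measured kinetically over 180 s, after a preceding 180 s compound-only read flagging agonists. Cells: inducible Hek293 Trex D2 line, 4000/well, cultured overnight at 30 C before dye loading.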
# D2 ag-1 = activates the human D2 dopamine receptor. activation, % at 2 µM. HEK293 T-REx D2 cells, calcium flux agonist mode. 340,000 compounds, 0.53% hits. P14416. AID 485358;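 active = activation over 3 SD above normal in the single-dose calcium agonist read, cut at about 30% in these data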; note: 0% is about no effect
#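 Agonism is scored from calcium flux in a force-coupled, inducible HEK293 cell line expressing D2, read kinetically for 180 s after compound addition against dopamine controls.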
# D2 ag-2 = human D2 receptor agonism in beta-arrestin assay | P14416 | DiscoveRx PathHunter D2 beta-arrestin, luminescence, 90 min; 100% = 57 uM dopamine signal | activation, % (test concentration not listed) | 360,000 compounds, 0.084% hits; in the data active = activation above about 40%
#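 DiscoveRx PathHunter D2 beta-arrestin cells (2,100/well) attached overnight, then compound-stimulated 90 min at 37 C in HBSS/10 mM HEPES/0.1% Tween-20 buffer; beta-galactosidase complementation read by luminescence after 1 h at ambient temperature. Dopamine 57 uM final (EC100) as control.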
# LDHA block = LDHA (human) enzyme inhibition; purified LDHA, NADH/diaphorase-resazurin fluorescence; stronger effect = lower value; P00338; 480,000 compounds, 0.15% hits; activity change, % (values are at about 110 or 230 µM); in the data active = activity change below about -30%;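 note: plate controls were DMSO wells for no effect and wells without enzyme for full effect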
#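 LDH5 2 nM; NADH 0.06 mM, pyruvate 0.2 mM; 200 mM Tris pH 7.4, EDTA, Tween-20; 5 min RT. Detection: diaphorase 0.133 mg/mL + resazurin 37 µM, fluorescence ex540/em590 at 0 and 20 min; normalized to enzyme-free and DMSO wells.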
# D2 PAM-2 = positive allosteric modulators of human D2 dopamine receptor | P14416 | DiscoveRx D2 beta-arrestin cells, luminescence, 90 min; 100% = 57 uM dopamine signal | potentiation, % (no concentration beside the values) | 360,000 compounds, 0.23% hits | AID 624464; in the data active = potentiation above about 50%
#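 D2 cells co-treated with compound plus 50 nM dopamine (EC20) for 90 min at 37 deg C to detect potentiation. Beta-arrestin recruitment was read as enzyme-fragment luminescence after 1 h at ambient temperature. Full response was set by 57 uM dopamine.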
# Numbers without * were called inactive; ? = inconclusive; · = not tested or not shown.
SMILES,D2 antagonist,D2 PAM-1,D2 ag-1,D2 ag-2,LDHA block,D2 PAM-2
CCN(CC)c1ccc(/C=C/C(=O)c2ccc(Br)cc2)cc1,71.0*,-21.3,93.7*,-1.6,-9.2,14.8
CSc1ccccc1NC(=O)Nc1ccc(F)c(Cl)c1,42.8*,-20.8,0.8,1.2,1.8,-14.7
CN(CC(=O)Nc1ccc(S(=O)(=O)N2CCCC2)cc1)Cc1ccc(Cl)cc1Cl,11.7,5.6,0.3,?,4.6,63.8*
Cc1c(C(=O)Nc2ccc3c(c2)OCCO3)sc2nc(-c3ccccc3)cn12,72.8*,-4.4,-1.2,3.2,0.3,-7.0
CCCn1nc(C(=O)OCC(=O)NC(=O)NC(C)C)c2ccccc2c1=O,·,·,·,·,-3.5,·
Cc1nnc(CN2CCC(c3nc4ccccc4s3)CC2)o1,·,·,·,·,7.9,·
COCCCNc1nc2c(c(=O)n(C)c(=O)n2C)n1Cc1cccc(OC)c1,39.7*,13.9,0.1,1.4,-2.5,-8.9
O=C(c1cccnc1)N1CCN(Cc2ccccc2Br)CC1,-24.5,-9.8,0.2,-4.1,-31.5*,-0.7
C=CCc1ccc(OCCOCCN(C)C)c(OC)c1,5.0,30.7*,-0.4,-0.1,-4.0,-26.0
COc1ccc(NC(=S)NCCc2ccccc2)c(C)c1,1.1,-3.0,-0.7,-1.8,-2.4,3.3
CCS(=O)(=O)c1ncc(N(Cc2ccccc2)Cc2ccco2)c(C(=O)Nc2ccccc2)n1,·,·,·,·,5.2,·
CC(=O)c1c(-c2ccc(Cl)cc2Cl)noc1C,30.2*,-11.3,0.2,-19.2,-7.7,-7.8
Brc1cnc(N2CCCC2)nc1N1CCOCC1,34.9*,4.4,-0.3,-2.5,-0.5,-2.1
Cc1ccc(CNS(=O)(=O)c2c(C(=O)N3CCCCCC3)c(C)n(C)c2C)cc1,10.6,1.8,-0.5,-3.2,0.9,-9.0
O=c1oc2c(CN3CCOCC3)c(O)ccc2c2c1CCC2,-2.3,9.9,0.1,-2.6,-1.6,-8.2
O=C(O)c1ccccc1OCc1cn2ccccc2n1,·,·,·,·,0.3,·
CC(=O)NCCc1ccc(-c2csc(-c3ccc(C)cc3)n2)s1,·,·,·,·,-1.4,·
Cc1nc2ccc(NC(=O)CC3C=CCC3)cc2s1 (stereo not given),·,·,·,·,4.2,·
CC(=O)N(c1ccc(N(C(C)=O)S(=O)(=O)c2cccs2)cc1)S(=O)(=O)c1cccs1,4.3,·,1.3,0.4,-87.9*,-2.7
CC(C)Oc1ccc2ccccc2c1/C=C(\C#N)c1nc2ccccc2[nH]1,·,·,·,·,-30.4*,·
CCCCn1c(N)c(N(CC)C(=O)c2cccc(F)c2)c(=O)[nH]c1=O,-1.8,-2.7,3.6,-5.0,-1.5,-3.7
CN(C)CC/C=C1\c2ccccc2COc2ccccc21,50.7*,-25.5,1.4,-4.9,-0.2,-34.0
O=C(COC(=O)CCCC1=NS(=O)(=O)c2ccccc2N1)Nc1ccccc1,3.1,38.4*,0.1,-5.5,-1.7,-19.0
Brc1cccc(OCCN2CCCCC2)c1,47.5*,-20.8,0.0,-3.4,-33.5*,-18.7
CCOC(=O)N1CCC(c2cc(=O)n3[nH]cc(C(=O)OC)c3n2)CC1,-20.9,7.7,-0.4,-4.2,-3.7,-11.4
SMILES,D2 antagonist,D2 PAM-1,D2 ag-1,D2 ag-2,LDHA block,D2 PAM-2
COC(=O)[C@@]1(Cc2ccc(F)cc2)[C@H]2C(CC(=O)C(=O)N3CCCC3)C(=O)C[C@H]2CN1C(=O)c1ccccc1 (stereo not given in full),·,·,·,·,3.8,·
COc1cccc(C2C(C#N)=C(N)OC3=C2C(=O)CC(c2ccccc2)C3)c1 (stereo not given),·,·,·,·,10.0,·
Cc1ccccc1-c1nc(CN(Cc2c(C)nn(C)c2C)C2CC2)c(C)o1,30.5*,-2.4,6.8,-12.3,-3.8,-10.3
CCN(CC(=O)Nc1cc(Cl)ccc1C)C(=O)COc1cccc2c1OC(C)(C)C2,43.2*,-21.9,0.6,-2.8,0.5,-30.0
CCCOc1cc(OCCC)c2c(=O)cc(-c3ccccc3)oc2c1,·,·,·,·,14.1,·
CCOc1ccccc1-n1c(SCC(N)=O)nnc1-c1ccc(O)cc1,2.9,4.6,0.4,-2.6,4.4,0.3
